Laboratory results from ChEMBL document CHEMBL4513146, “CO-ADD screening of Karazin Kharkiv National University (Ukraine) compounds”.
Entries with a potency or affinity are not part of this list.

The compounds below were run on Candida albicans. Details: Concentration 32 ug.mL-1; ASSAY_TEST Inhibition of Fungal Growth; detection method Absorption (OD530).

SMILES	Inhibition [%]
CSc1cccc(NC(=O)Cn2nc3ccc(SC(C)(C)C)nn3c2=O)c1	2.25
C=Cc1ccc(CN(c2ccc(F)cc2)S(=O)(=O)c2ccc3nnc(C)n3c2)cc1	1.83
COc1cccc(-n2ccn3c(SCC(=O)NCc4ccco4)nnc3c2=O)c1	4.76
N#CCn1nc2n(Cc3ccccc3)c(=O)c3ccccc3n2c1=O	-1.85
COc1ccc(CNC(=O)CSc2nnc3c4cc(-c5ccccc5)nn4ccn23)cc1	0.38
COc1ccc(OC)c(NC(=O)Cn2nc3c4cc(-c5ccc(F)cc5)nn4ccn3c2=O)c1	3.04
COC(=O)c1cccc(NC(=O)Cn2nc3c(Sc4ccc(C)cc4C)nccn3c2=O)c1	-2.57
CCCCn1c(=O)c2sccc2n2c(CCC(=O)NCCC34CC5CC(CC(C5)C3)C4)nnc12	-0.35
Cc1ccc(Sc2ccc3nn(CC(=O)Nc4ccc(Br)c(C)c4)c(=O)n3n2)cc1	11.69
COc1ccc(NC(=O)C(C)Sc2nnc3c(=O)n(-c4ccc(C)c(C)c4)ccn23)cc1 (centres undefined)	-1.2
CCOc1ccc(C(=O)Cn2nc3n(Cc4ccccc4OC)c(=O)c4sccc4n3c2=O)cc1	6.12
Cc1cc2nn(CC(=O)NCc3ccccc3)c(=O)n2c(Nc2ccc(C)c(F)c2)n1	6.49
COC(=O)c1ccccc1NC(=O)Cn1nc2c(Oc3ccccc3C)nccn2c1=O	0.12
O=c1n(Cc2nc(-c3ccc(Br)cc3)no2)nc2ccc(-c3ccccc3)nn12	1.04
CCc1ccccc1Sc1nccn2c(=O)n(CC(=O)N3CCN(c4ccccc4)CC3)nc12	3.92
Cc1cc2nn(CC(=O)Nc3ccc4c(c3)OCCO4)c(=O)n2c(Nc2ccccc2C)n1	7.15
COc1ccc(NC(=O)c2ccc3nn(CC(=O)Nc4cccc(OC)c4)c(=O)n3c2)cc1	4.49
Cc1ccccc1NC(=O)Cn1nc2c3cc(-c4ccc(Cl)cc4)nn3ccn2c1=O	1.52
Cc1ccc(N(Cc2ccc(F)cc2)S(=O)(=O)c2ccc3nnc(C)n3c2)cc1	1.54
Cc1ccc(-c2ccc3nn(Cc4nc(-c5ccc(Cl)cc5)no4)c(=O)n3n2)cc1	7.26
COc1cccc(CN(c2ccc(C)c(F)c2)S(=O)(=O)c2ccc3nncn3c2)c1	-0.35
COc1ccc(CNC(=O)CCc2nnc3ccc(-c4ccccc4)nn23)cc1OC	-1.16
CC(=O)c1ccc(NC(=O)Cn2nc3c(SC4CCCCC4)nccn3c2=O)cc1	0.5
CCOc1ccccc1NC(=O)Cn1nc2c(Oc3cccc(OC)c3)nccn2c1=O	0.7
CCCc1nnc2c(=O)n(CC(=O)Nc3ccc(Cl)c(Cl)c3)c3ccccc3n12	0.11

The compounds below were run on Cryptococcus neoformans. Details: Concentration 32 ug.mL-1; ASSAY_TEST Inhibition of Fungal Growth; detection method Resazurin; Absorption (OD600-OD570); plate type 384well; NBS; CORNING #3640.

SMILES	Inhibition [%]
COc1ccc(CNC(=O)Cn2nc3c4cc(-c5ccc(OC)cc5)nn4ccn3c2=O)cc1	-14.67
O=C(Cn1nc2c(N3CCOCC3)nccn2c1=O)NCc1ccc(F)cc1	-8.56
Cc1cccc(Oc2nccn3c(=O)n(CC(=O)NCCCc4ccccc4)nc23)c1C	-6.84
CCC(C)NC(=O)Cn1nc2n(CC(C)C)c(=O)c3ccc(C(=O)NC4CCCCC4)cc3n2c1=O (centres undefined)	-14.64
COc1ccc(NC(=O)Cn2nc3cc(C)nc(Nc4ccc(F)cc4)n3c2=O)cc1F	-3.63
Cc1cc(C)cc(NC(=O)Cn2nc3c4cc(-c5ccc(C)c(C)c5)nn4ccn3c2=O)c1	-17.96
Cc1nnc2c(S(=O)(=O)N(Cc3ccccc3)c3ccc(C(C)C)cc3)cccn12	-8.23
Cc1cc(C)cc(N(Cc2ccc(Cl)cc2)S(=O)(=O)c2cccn3c(C)nnc23)c1	-8.23
CCOc1ccccc1CNC(=O)CCc1nnc2ccc(-c3ccc(C)cc3)nn12	-5.38
O=C(Cn1nc2c(SC3CCCCC3)nccn2c1=O)Nc1ccc(Cl)cc1F	-29.46
O=C(CCc1nnc2ccc(-c3ccc(Cl)cc3)nn12)NCc1ccc(F)cc1Cl	-15.23
COC(=O)c1ccc(CN(c2cccc(C)c2)S(=O)(=O)c2cccn3c(C)nnc23)o1	-7.03
CSc1ccc(CNC(=O)Cn2nc3c(N4CC(C)CC(C)C4)nccn3c2=O)cc1 (centres undefined)	-5.38
CC(C)CCn1c(=O)c2ccc(C(=O)NC3CCCCC3)cc2n2c(=S)[nH]nc12	-13.59
CSc1cccc(NC(=O)Cn2nc3ccc(SC(C)(C)C)nn3c2=O)c1	-15.09
C=Cc1ccc(CN(c2ccc(F)cc2)S(=O)(=O)c2ccc3nnc(C)n3c2)cc1	-7.48
COc1cccc(-n2ccn3c(SCC(=O)NCc4ccco4)nnc3c2=O)c1	-13.76
N#CCn1nc2n(Cc3ccccc3)c(=O)c3ccccc3n2c1=O	-7.48
COc1ccc(CNC(=O)CSc2nnc3c4cc(-c5ccccc5)nn4ccn23)cc1	-28.39
COc1ccc(OC)c(NC(=O)Cn2nc3c4cc(-c5ccc(F)cc5)nn4ccn3c2=O)c1	-6.46

SMILES	Inhibition [%]
COC(=O)c1cccc(NC(=O)Cn2nc3c(Sc4ccc(C)cc4C)nccn3c2=O)c1	-30.13
CCCCn1c(=O)c2sccc2n2c(CCC(=O)NCCC34CC5CC(CC(C5)C3)C4)nnc12	-18.41
Cc1ccc(Sc2ccc3nn(CC(=O)Nc4ccc(Br)c(C)c4)c(=O)n3n2)cc1	-8.57
COc1ccc(NC(=O)C(C)Sc2nnc3c(=O)n(-c4ccc(C)c(C)c4)ccn23)cc1 (centres undefined)	-9
CCOc1ccc(C(=O)Cn2nc3n(Cc4ccccc4OC)c(=O)c4sccc4n3c2=O)cc1	-29.81
Cc1cc2nn(CC(=O)NCc3ccccc3)c(=O)n2c(Nc2ccc(C)c(F)c2)n1	-3.12
COC(=O)c1ccccc1NC(=O)Cn1nc2c(Oc3ccccc3C)nccn2c1=O	-8.78
O=c1n(Cc2nc(-c3ccc(Br)cc3)no2)nc2ccc(-c3ccccc3)nn12	-15.1
CCc1ccccc1Sc1nccn2c(=O)n(CC(=O)N3CCN(c4ccccc4)CC3)nc12	-19.52
Cc1cc2nn(CC(=O)Nc3ccc4c(c3)OCCO4)c(=O)n2c(Nc2ccccc2C)n1	-3.99
COc1ccc(NC(=O)c2ccc3nn(CC(=O)Nc4cccc(OC)c4)c(=O)n3c2)cc1	-9.24
Cc1ccccc1NC(=O)Cn1nc2c3cc(-c4ccc(Cl)cc4)nn3ccn2c1=O	-18.17
Cc1ccc(N(Cc2ccc(F)cc2)S(=O)(=O)c2ccc3nnc(C)n3c2)cc1	-13.44
Cc1ccc(-c2ccc3nn(Cc4nc(-c5ccc(Cl)cc5)no4)c(=O)n3n2)cc1	-7.02
COc1cccc(CN(c2ccc(C)c(F)c2)S(=O)(=O)c2ccc3nncn3c2)c1	-8.8
COc1ccc(CNC(=O)CCc2nnc3ccc(-c4ccccc4)nn23)cc1OC	-12.03
CC(=O)c1ccc(NC(=O)Cn2nc3c(SC4CCCCC4)nccn3c2=O)cc1	-15.4
CCOc1ccccc1NC(=O)Cn1nc2c(Oc3cccc(OC)c3)nccn2c1=O	-8.27
CCCc1nnc2c(=O)n(CC(=O)Nc3ccc(Cl)c(Cl)c3)c3ccccc3n12	-14.21
